In PubChem BioAssay (Tox21):
Results filed as inconclusive are left out. The source made the active and inactive calls. The call rests on the fitted dose curve.

Experiment: p53 small molecule agonists, cell-based qHTS assay with rat liver microsomes: qHTS cell viability counter screen (AID 1963580); further: nearly all actives have a fitted effect of over 45% in size
Settings: p53RE-bla HCT-116 + rat microsomes, ATP viability, 16 h; series mostly up to 66 µM; activity change, negative = cytotoxicity: at the top concentration
From the text: National Center for Advancing Translational Sciences [NCATS]
Division of Preclinical Innovation [DPI]
U.S. Environmental Protection Agency [EPA]
National Institutes of Environmental Health Sciences [NIEHS]
National Toxicology Program [NTP]
U.S. Food and Drug Administration [FDA]
p53, a tumor suppressor protein, is activated following cellular insult, including DNA damage and other cellular stresses. The activation of p53 regulates cell fate by inducing DNA repair, cell cycle arrest, apoptosis, or cellular senescence. The activation of p53, therefore, is a good indicator of DNA damage and other cellular stresses. The CellSensor p53RE-bla HCT-116 cell line contains a stably integrated beta-lactamase reporter gene under control of the p53 response elements. The activation of the reporter gene under culture conditions can be detected by fluorescence intensity. This cell line was used to screen the Tox21 10K compound library in the condition of presence of rat liver microsomes and to identify agonists that activate the p53 signaling pathway after in vitro metabolic activation (Ooka et al., Archive of Toxicology 96:1975-1987, 2022). The cytotoxicity of the Tox21 compound library against the p53 RE-bla HCT-116 cell line was tested in parallel by measuring the intra cellular ATP content in the same wells.
Tox21 Assay Protocol Summary:
The p53RE-bla cells were dispensed at 4,000cells/3ul/well in 1536-well black-clear bottom plates. After the assay plates were incubated at 37 C, 5% CO2 incubator for 5 hours, 23 nL of compounds dissolved in DMSO, positive controls or DMSO only was transferred to the assay plate. Following compound addition, 3 uL of rat liver microsomes (Molecular Toxicology, Boone, NC) at final concentration of 0.5 mg/mL and 1uL of B-Nicotinamide adenine dinucleotide 2'-phosphate (NADPH) at final concentration of 0.5 mg/mL were transferred to the assay plate. The plates were incubated at 37 C for 16 hours. 1 uL of LiveBLAzer detection mixture was added to each well and the plates were incubated at room temperature in the dark for 2 h. Fluorescence intensity at 460 and 530 nm emission and 405 nm excitation were measured by an Envision plate reader. For cell viability readout that measures cytotoxicity, 4 ul/well of CellTiter-Glo reagent was added into the assay plates using a Flying Reagent Dispenser. After 30 min incubation at room temperature, the luminescence intensity in the plates was measured using a ViewLux plate reader.
On the % scale 0 is the no-effect control and ±100 the full control effect.

Compound	activity change, negative = cytotoxicity
CC(C)=CCC1C(=O)N(c2ccccc2)N(c2ccccc2)C1=O	-0.686% [at 30.3 µM] (inactive)
CCCCCCCCCCCCCCCCOS(=O)(=O)O	2.36% [at 30.3 µM] (inactive)
CC(=O)Nc1cccc(C)c1	0.0358% (inactive)
Cc1nc(C)nc(N2C[C@@H](C)N(c3ccnc([C@@H](C)O)n3)[C@@H](C)C2)n1	2.89% [at 30.3 µM] (inactive)
CC(C)=CC(=O)O	-8.34% (inactive)
Cl[Si](Cl)(c1ccccc1)c1ccccc1	0.754% (inactive)
O=C(O)CNCC(=O)O	8.22% [at 5.99 µM] (inactive)
Oc1ccc(Cl)c2cccnc12	-16.4% [at 30.3 µM] (inactive)
CC(CCc1ccccc1)NCC(O)c1ccc(O)c(C(N)=O)c1 (stereo not given)	-1.89% (inactive)
O[C@@H](CNC[C@H](O)[C@H]1CCc2cc(F)ccc2O1)[C@@H]1CCc2cc(F)ccc2O1	-10.4% [at 30.3 µM] (inactive)
CC(C)CC(C)CC(C)CC(C)COC(=O)c1ccccc1C(=O)OCC(C)CC(C)CC(C)CC(C)C (stereo not given)	-6.3% (inactive)
N=C(N)c1ccc(OCCCOc2ccc(C(=N)N)cc2)cc1	6.55% [at 30.3 µM] (inactive)
CCCCOCCOC(=O)COc1cc(Cl)c(Cl)cc1Cl	-6% (inactive)
Nc1c2c(nc3c1CCC3)CCCC2	-2.81% [at 30.3 µM] (inactive)
O=C1OC(=O)C2C3C=CC(C3)C12 (stereo not given)	-2.27% (inactive)
NS(=O)(=O)c1cc(C(=O)NN2C[C@H]3[C@H]4CCC(C4)[C@H]3C2)ccc1Cl	-6.69% [at 30.3 µM] (inactive)
CC(=O)OCC(=O)[C@@]1(O)CCC2C3CCC4=CC(=O)CC[C@]4(C)C3[C@@H](O)C[C@@]21C (stereo not given in full)	1.44% [at 30.3 µM] (inactive)
Cc1ccc(C)c(N)c1	-0.701% (inactive)
c1cc(N(CC2CO2)CC2CO2)ccc1Cc1ccc(N(CC2CO2)CC2CO2)cc1 (stereo not given)	9.72% (inactive)
CCCCCCCCCCCCCCN(C)C	-0.358% [at 13.5 µM] (inactive)

Compound	activity change, negative = cytotoxicity
Cc1cc(=O)oc2cc(O[C@@H]3SC[C@@H](O)[C@H](O)[C@H]3O)ccc12	-2.89% [at 30.3 µM] (inactive)
Cc1ccccc1C(=O)O	2% (inactive)
COC(=O)C(C)O (stereo not given)	0.45% (inactive)
CC(=O)Oc1cc2c(s1)CCN(C(C(=O)C1CC1)c1ccccc1F)C2 (stereo not given)	-0.74% [at 30.3 µM] (inactive)
ClCCl	1.64% (inactive)
CN1C(=O)N(C)C(O)C1O (stereo not given)	18.9% (inactive)
Clc1ccc(C(Cn2ccnc2)OCc2c(Cl)cccc2Cl)c(Cl)c1 (stereo not given)	-1.02% [at 30.3 µM] (inactive)
O=C(CO)[C@@H](O)[C@H](O)[C@@H](O)CO	6.33% [at 30.3 µM] (inactive)
OCCN1CN(CCO)CN(CCO)C1	-4.44% (inactive)
CCN(CCCCOC(=O)c1ccc(OC)c(OC)c1)C(C)Cc1ccc(OC)cc1 (stereo not given)	-0.739% [at 30.3 µM] (inactive)
CC(=O)Nc1ccc(S(N)(=O)=O)cc1	-1.69% (inactive)
CC(=O)C1CCCCC1=O (stereo not given)	6.27% (inactive)
NC(=O)c1ccncc1	-3.38% (inactive)
CC(C=O)Cc1ccc(C(C)C)cc1 (stereo not given)	3.17% (inactive)
CCOC(=O)CCCCCCCCC(=O)OCC	3.61% (inactive)
O=C(NS(=O)(=O)/C=C/c1ccccc1)c1ccc(F)cc1Cl	5.88% (inactive)
COc1cc(C(C)C)ccc1C	0.485% [at 13.5 µM] (inactive)
C=COCCCCO	4.02% (inactive)
NC(=O)c1cn(Cc2c(F)cccc2F)nn1	1.01% [at 30.3 µM] (inactive)
CC1=CCC(=C(C)C)CC1	-2.83% (inactive)
